# High-throughput results deposited in PubChem BioAssay by several laboratories.
# F-actin modifier = modifiers of F-actin cytoskeleton organization, primary screen, imaging, HUVEC, phalloidin staining, high-content imaging | AID 836, 2007 | HUVEC TNFa F-actin phalloidin imaging | actives 0.18% (n = 91,000) | inhibition, % at 2 µM;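 active means inhibition above the batch mean plus 3 SD and confirmed as a hit by visual image inspection, cut at about 30% in these data, passing the limit was not always enough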
# CYP2C9 act = human CYP2C9 activators, primary screen, biochemical, luminescence; AID 1024, 2008; actives 1.4% (n = 96,000); activation factor at 5 µM; Cytochrome P450 2C9 (Homo sapiens), P11712; recombinant CYP2C9, luciferin-H conversion; active compounds read high; factor 1 = untreated enzyme, 0 = blocked;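 active means activation factor of 2 or more for CYP2C9 at a 5 µM dose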
# CYP2C19 act = human CYP2C19 activators, primary screen, biochemical, luminescence | Cytochrome P450 2C19 (Homo sapiens), P33261 | recombinant CYP2C19, luciferin-H EGE luminescence; active compounds read high; 0 = fully inhibited enzyme, 1 = untreated enzyme | activation factor at 5 µM | 96,000 tested, under 10 active | AID 1025, 2008;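 active means activation factor of at least 2 at 5 µM in the primary screen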
# Target sequence (P33261 whole entry, looked up): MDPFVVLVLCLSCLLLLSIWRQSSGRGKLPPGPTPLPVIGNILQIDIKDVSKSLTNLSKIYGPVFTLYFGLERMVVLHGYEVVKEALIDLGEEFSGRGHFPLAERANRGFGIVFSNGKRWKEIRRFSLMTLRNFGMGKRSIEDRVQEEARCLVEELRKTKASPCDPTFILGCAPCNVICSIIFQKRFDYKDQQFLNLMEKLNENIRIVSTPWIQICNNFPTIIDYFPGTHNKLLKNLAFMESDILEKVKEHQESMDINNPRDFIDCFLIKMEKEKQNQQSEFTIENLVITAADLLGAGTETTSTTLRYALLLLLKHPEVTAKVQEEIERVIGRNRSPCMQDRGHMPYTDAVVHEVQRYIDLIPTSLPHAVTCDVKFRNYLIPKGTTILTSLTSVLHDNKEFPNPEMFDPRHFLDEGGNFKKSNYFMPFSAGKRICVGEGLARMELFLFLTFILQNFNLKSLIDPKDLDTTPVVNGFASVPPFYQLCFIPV
# CYP2C19 inh = blockers of cytochrome P450 2C19 activity – biochemical, luminescence, ADME assay, primary screen. actives 21% (n = 96,000). inhibition, % at 5 µM. CYP2C19 Supersomes, luciferin-H EGE luminescence, 30 min. P33261;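 active means CYP2C19 inhibition above a set limit at 5 µM in the primary screen, cut at about 50% in these data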
# CYP2C9 inhib = blockers of cytochrome P450 2C9 activity – biochemical, luminescence, ADME assay, primary screen; AID 777, 2007; actives 20% (n = 96,000); P11712; inhibition, % at 5 µM; CYP2C9 Supersomes, luciferin-H conversion;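 active means blocking of liver enzyme CYP2C9 beyond about 50% at 5 µM, limit read from the data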
# E-sel TNF inh = E-selectin induction blockers in HUVEC – imaging, immunofluorescence, high content, primary screen; inhibition, % at 2 µM; AID 1246, 2008; actives 0.71% (n = 120,000); HUVEC TNFa-induced E-selectin immunofluorescence;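 active means inhibition above the batch mean plus 3 SD, and confirmed as a hit on visual image review, cut at about 43% in these data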
# Hits are given with their value; . = inactive; / = not tested or not shown. Shown are actives, neighbours in structure and some others; about 22% of the full set was active somewhere.
SMILES,F-actin modifier,CYP2C9 act,CYP2C19 act,CYP2C19 inh,CYP2C9 inhib,E-sel TNF inh
CCC(C)NC(=O)Cn1cnc2sc(C)cc2c1=O (stereo not drawn),.,.,.,.,.,/
Cc1cnc(C(=O)OCC(=O)Nc2ccc(C)c(S(=O)(=O)N3CCCCC3)c2)cn1,/,/,/,/,/,.
CCOC(=O)CN(C(=O)CSc1nnc(CNc2ccc(F)cc2)n1CC)c1ccc(F)cc1,.,.,.,.,.,.
CCOc1ccc(CNC(=O)C(CC)n2nc(C)n3c(cc4occc43)c2=O)cc1OC (stereo not drawn),/,.,.,.,74.9,/
O=C(c1cc(-c2ccc(Cl)cc2Cl)on1)N1CCN(C(=O)c2ccco2)CC1,.,.,.,58,.,.
CC1C/C(=N\NC(=S)NC(C)C)CC(C)(C)C1 (stereo not drawn),.,.,.,88,51,.
COc1ccc(N=c2oc3cc(O)ccc3cc2C(=O)Nc2ccccn2)cc1OC,/,/,/,/,/,.
COC(=O)c1c(F)c(F)c(N2CCOCC2)c(F)c1F,/,.,.,.,.,.
COc1cccc(/C=N/NC(=O)C(=O)N2CCCC2)c1OC,.,.,.,.,.,.
COC(=O)C1=C(C)Nc2ccc(C)cc2S1,.,.,.,62,.,.
CCOC(=O)c1c(-c2ccccc2)csc1NC(=O)c1cccc(N2C(=O)CCC2=O)c1,.,.,.,.,84,.
CCCc1cc(N2CCC(C(N)=O)CC2)nc(-c2ccccc2)n1,/,/,/,/,/,.
COc1ccccc1OCC(=O)Nc1ccccn1,/,.,.,.,.,.
CNC(=O)CCCCCNS(=O)(=O)c1ccc(C)cc1,.,/,/,/,/,.
CC(=O)Nn1cnc2c(c1=O)C1(CCCC1)Cc1ccccc1-2,.,.,.,88,62,.
Cc1cccc(N2C(N)=C(C#N)C(C#N)(C#N)C2c2ccccc2)c1 (stereo not drawn),.,.,.,.,54.7,.
O=C(Cn1nnc(-c2cccs2)n1)NCCc1ccccc1,.,/,/,/,/,.
Cc1ccc(Cn2c(-c3nonc3N)nc3ccccc32)cc1,.,.,.,.,.,.
CC(C)CC(NC(=O)C1CCCCC1)C(=O)NCc1ccccn1 (stereo not drawn),/,.,.,.,.,.
c1ccc(CN2CCN(c3nc(N4CCOCC4)c4ccccc4n3)CC2)cc1,.,/,/,/,/,.
O=C(C1CCN(S(=O)(=O)c2cccc3cccnc23)CC1)N1CCN(c2ccccc2)CC1,/,.,.,.,.,.
CCOC(=O)C1CCCN(C(=O)c2ccc(C)cc2O)C1 (stereo not drawn),.,.,.,81.2,.,/
CCOC(=O)Oc1ccc2c(c1)C(C)=CC(C)(C)N2C(=O)OCC,.,.,.,56,.,.
CC(C)(C)n1nnnc1C(c1ccncc1)N1CCCCCC1 (stereo not drawn),.,.,.,83,73,.
O=C(c1cccn(Cc2ccc(Cl)c(Cl)c2)c1=O)N1CCOCC1,.,.,.,.,.,.
SMILES,F-actin modifier,CYP2C9 act,CYP2C19 act,CYP2C19 inh,CYP2C9 inhib,E-sel TNF inh
CCCCNC(=O)c1c(N)n(/N=C/c2ccccn2)c2nc3ccccc3nc12,.,.,.,.,.,/
CC(C)NC(=O)c1onc(CSc2cccc(Cl)c2)c1C(=O)O,.,.,.,.,64,.
O=C(Nc1cccc(S(=O)(=O)Nc2ccc(Cl)cc2)c1)c1ccc(Cl)nc1,/,/,/,/,/,.
O=C(Cn1nc(-c2ccccc2)ccc1=O)NCCN1CCN(Cc2ccccc2)CC1,.,.,.,84,.,.
COc1ccc(CCN2C(=O)C(O)=C(C(=O)c3ccco3)C2c2cccs2)cc1OC (stereo not drawn),.,.,.,.,53,.
COc1ccc2cc(-c3csc(-c4cccnc4)n3)ccc2c1,.,.,.,75,.,.
COC(=O)c1c(NC(=O)CSc2nc3nc(C)cc(C)n3n2)sc(C)c1C,/,/,/,/,/,.
CC(CN1CCOCC1)OC(=O)c1ccccc1Br (stereo not drawn),.,.,.,76,.,/
Cc1ccc(Cn2cccc2C2=NC(C)CO2)cc1 (stereo not drawn),.,.,.,.,.,.
O=C(CN1C(=O)CSc2ccccc21)N1CCc2ccccc21,.,.,.,82,.,.
CCNC(=O)C1CC(=O)N(Cc2ccc(F)cc2)C(=Nc2ccc(OC)cc2)S1 (stereo not drawn),.,.,.,55,.,.
CC(C)(C)n1nnnc1C(c1cccnc1)N1CCN(c2ccccc2)CC1 (stereo not drawn),.,.,.,59,.,.
CC1CCCCN1C(=O)Cc1ccc(F)cc1 (stereo not drawn),.,.,.,75,.,.
O=C(OCc1cc2ccccc2[nH]c1=O)c1ccccc1,.,.,.,59,.,/
CCN(CC)S(=O)(=O)c1cccc(NC(=O)COC(=O)c2n[nH]c(=O)c3ccccc23)c1,/,/,/,/,/,.
Cc1ccc(SC(c2ccccc2)C(Cn2cncn2)C(=O)c2ccccc2)cc1 (stereo not drawn),.,.,.,99,100,.
N#Cc1nc(-c2ccco2)oc1N1CCN(c2ccccc2)CC1,.,.,.,.,.,/
Cc1cc(C)cc(Oc2nc(-c3ccccc3)cc(C)c2S(C)(=O)=O)c1,.,.,.,52,89,.
Cc1ccccc1-n1c(C)cc(/C=N/NC(=O)c2ccncc2)c1C,.,.,.,.,51,.
CCCCC(C(=O)NC(C)(C)C)N(Cc1ccco1)C(=O)c1snc(C(N)=O)c1N (stereo not drawn),.,.,.,58,70,.
Cc1ccc(C)c2[nH]c(=O)c(CCNC(=O)Cc3cccs3)cc12,/,/,/,/,/,.
Cc1[nH]n(-c2ccccc2)c(=O)c1C(C[N+](=O)[O-])c1ccccc1Cl (stereo not drawn),.,.,.,88,92,.
COCCNC(=S)N/N=C(\C)c1cc2ccccc2o1,/,/,/,/,/,.
CC1(C)CC(=O)C=C(Nc2cc(-c3ccccc3)[nH]n2)C1,.,.,.,.,53,/
c1cnc(N2CCN(Cc3c[nH]c4ccccc34)CC2)nc1,.,.,.,.,.,.
SMILES,F-actin modifier,CYP2C9 act,CYP2C19 act,CYP2C19 inh,CYP2C9 inhib,E-sel TNF inh
C[N+]1(CCOS(=O)C23CC4CC(CC(C4)C2)C3)CCOCC1 (stereo not drawn),.,.,.,.,.,/
Cc1cc(Oc2ccccc2)nc(SCC(=O)Nc2ccc(Cl)c(Cl)c2)n1,.,.,.,56,65,.
COC(=O)C1=C(N)Oc2c(oc(CO)cc2=O)C1c1ccccc1F (stereo not drawn),.,.,.,.,.,.
Cc1noc(C)c1CN1C(=O)NC2(CCCCCCC2)C1=O,.,.,.,61,.,.
CCOC(=O)c1cc2c(ccn2C)n1CC(=O)N1CCCC(C)C1 (stereo not drawn),.,.,.,.,.,.
COC(=O)c1cc2c(cc1Cl)SC(=NCCCN1CCOCC1)NS2(=O)=O,.,.,.,.,.,.
O=C(Oc1cccc(Nc2ncnc3ccccc23)c1)c1ccccc1Cl,.,.,.,.,57,.
